Bioassay records as filed in PubChem.
Mcl1 Bid PPI = Mcl-1/Bid interaction inhibition; Q07820; TR-FRET Mcl-1/Bid-Dy647 peptide binding, 1536-well; inhibition, % at 21.7 µM; 220,000 compounds, 0.97% hits; AID 1021;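 active = compounds that cut the binding signal by more than half at the single screening dose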;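 also: His-tagged Mcl-1 with europium anti-His antibody binding Bid BH3 peptide; 0% = Mcl-1 plus peptide wells and 100% = peptide-only wells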
Mcl-1 Bim block = disrupts Bim peptide binding to human Mcl-1; Q07820; Bead-based flow cytometry, Bim peptide-Mcl-1 binding; inhibition, % at 10 µM; 190,000 compounds, 0.1% hits; in the data active = inhibition above about 40%;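 also: 0% = no compound tracer wells and 100% = peptide blocker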
Hck Nef HTS = inhibitors of human Hck kinase activated by Nef | P08631 | Recombinant Hck-YEEI plus Nef, Z-Lyte FRET kinase assay | inhibition, % at 20 µM | 220,000 compounds, 0.68% hits;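 active = Hck-Nef kinase inhibition above about 50%, limit read from the data; inactive = inhibition below that limit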;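 also: 0% = DMSO with Hck plus Nef and 100% = Hck alone without Nef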
Target sequence (P08631 whole entry, looked up): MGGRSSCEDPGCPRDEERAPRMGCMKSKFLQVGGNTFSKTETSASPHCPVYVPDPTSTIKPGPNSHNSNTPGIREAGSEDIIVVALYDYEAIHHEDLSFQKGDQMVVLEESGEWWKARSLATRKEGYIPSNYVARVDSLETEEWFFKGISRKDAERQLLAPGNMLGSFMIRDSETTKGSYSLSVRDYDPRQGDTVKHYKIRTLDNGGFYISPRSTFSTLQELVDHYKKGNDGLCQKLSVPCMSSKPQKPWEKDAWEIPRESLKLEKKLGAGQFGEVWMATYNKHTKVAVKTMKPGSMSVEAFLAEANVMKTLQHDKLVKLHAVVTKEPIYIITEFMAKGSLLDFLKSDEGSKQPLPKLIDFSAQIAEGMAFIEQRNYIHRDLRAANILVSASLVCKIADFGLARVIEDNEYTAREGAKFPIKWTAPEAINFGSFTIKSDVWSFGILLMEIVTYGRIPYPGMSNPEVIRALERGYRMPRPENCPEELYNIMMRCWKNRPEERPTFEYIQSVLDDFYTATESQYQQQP
Mcl1 Noxa PPI = Mcl-1/Noxa interaction inhibition. 220,000 compounds, 1.5% hits. AID 1022. TR-FRET Mcl-1/Noxa peptide binding, 2 h. inhibition, % at 21.7 µM;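 active = compounds that cut the protein-peptide binding signal by more than 50% relative to plate controls in a single-dose test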;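 also: His-tagged Mcl-1 with rhodamine Noxa BH3 peptide and terbium anti-His antibody; 0% = Mcl-1 plus Noxa peptide wells and 100% = peptide-only wells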
eIF4E 4G PPI = blocks eIF4E binding to eIF4G. AID 782. P63073+Q04637. 220,000 compounds, 0.37% hits. inhibition, % at 21.7 µM. TR-FRET eIF4E-eIF4GI(517-606) binding, 2 h;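 active = inhibition above about 30%, limit read from the data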;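 also: 0% = full FRET control wells and 100% = background wells lacking eIF4GI fragment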
14-3-3 Bad inh = disrupts binding of bovine 14-3-3 zeta to phospho-Bad peptide; inhibition, % at 21.7 µM; P63103; TR-FRET 14-3-3zeta/Dy647-pBad peptide displacement, 1 h; AID 781; 220,000 compounds, 0.71% hits;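 active = inhibition above about 70%, limit read from the data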;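 also: 0% = full 14-3-3 plus peptide FRET controls and 100% = background without 14-3-3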
* marks the source's active call; other numbers are inactive results; / = not tested or not shown; [ ] = dose if it differs, or a comment. In the library only some 3.5% were active in any assay of this set; here they are far more common.

SMILES	Mcl1 Bid PPI	Mcl-1 Bim block	Hck Nef HTS	Mcl1 Noxa PPI	eIF4E 4G PPI	14-3-3 Bad inh
O=c1oc2ccccc2n1CCn1c2ccccc2c2nc3ccccc3nc21	90*	12	12	-34	-12	60
CCCCCNC(=O)C1CC(=O)OC12CCCCC2 (stereo not drawn)	-29	-1	18	-3	1	-14
CCN1CCN(CC(=O)c2c[nH]c3ccc(C)cc23)CC1	0	59*	0	16	-2	-6
Cc1nnc2nc(-c3ccccc3)nc(-c3ccccc3)n12	0	/	23	-14	0	10
CCOc1ccc(OCCn2nnc3ccccc3c2=O)cc1	-10	-1	21	2	1	-9
O=C(O)c1coc2ccccc12	-4	0	3	14	-1	5
O=[N+]([O-])c1ccc(O)c2ncccc12	6	-1	-3	73*	5	0
COc1ccc(NC(=O)c2c(F)cccc2F)cc1S(=O)(=O)Nc1ccc(Br)cc1	-13	42*	-46	6	-10	9
Cc1ccc(C2C(C#N)=C(N)Oc3c2sc2ccccc32)o1 (stereo not drawn)	-13	7	6	74*	1	0
NC(=O)C1CCN(C(=O)COc2ccc(Nc3ccccc3)cc2)CC1	-160	/	-1	21	96*	-2
COc1ccc(N2Cc3cccc(C(=O)O)c3C2=O)cc1	-21	0	41	79*	11	5
NCCCC[C@H](NC(=O)C1CCNCC1)c1nnc(CN)o1	90*	0	-8	35	-2	-6
CCOc1cc(C=O)ccc1OCCSc1ccc(Cl)cc1	1	2	1	-5	9	5
CCOc1ccc(NC(=O)c2ccc(CNc3c(N4CCCC4)c(=O)c3=O)cc2)cc1	-39	/	9	19	-8	-2
Clc1ccc(-c2nnc(COc3ncnc4ccccc34)o2)cc1	-16	-1	0	7	-4	-11
COCCCNC(=O)C1CCCN(S(C)(=O)=O)C1 (stereo not drawn)	4	0	-2	11	7	1
Cc1cc(C)c2c(NC(=S)Nc3ccccc3)n[nH]c2n1	-37	1	29	60*	0	-14
COc1ccc(Cc2nnc(Nc3c(C)cccc3C)o2)cc1OC	-1	/	16	17	-3	5
CCCS(=O)(=O)N1CCN(Cc2ccccc2C(F)(F)F)CC1	38	-5	1	29	-6	58
O=Cc1c(-c2ccccc2)nc2ccccn12	-9	/	24	-9	4	-1
C=CCn1c(SCC(=O)NC(=O)c2cccc([N+](=O)[O-])c2)nnc1-c1ccccc1F	-21	-7	2	18	-5	1
C#CCOCCOCCOCCNc1nc(N2CCN(C(=O)[C@H](CCCCN)n3cc(C(N)CC(C)C)nn3)CC2)nc(N2CCN(C(=O)[C@H](CCC(=O)O)n3cc(C(N)[C@H](C)CC)nn3)CC2)n1 (stereo partly drawn)	82*	-2	2	37	1	48
CCCCCCNC(=O)N[C@H](C(=O)NCCC[C@H]1CN2C(=NC[C@H]2C)N1CCC(c1ccccc1)c1ccccc1)C(C)O (stereo partly drawn)	-78	/	-20	10	53*	1
Cc1ccccc1OCc1nc2ccccc2c(=O)n1/N=C/c1cn[nH]c1-c1ccc(Br)cc1	-1	4	-1	13	4	7
CC(C)=C1C(=O)NN(c2ccc(F)c(Cl)c2)C1=O	-10	0	0	-8	3	-6
SMILES	Mcl1 Bid PPI	Mcl-1 Bim block	Hck Nef HTS	Mcl1 Noxa PPI	eIF4E 4G PPI	14-3-3 Bad inh
CC(C)N(C(=O)CSc1nnc(Cc2csc(Nc3ccccc3)n2)o1)C(C)C	-18	0	25	-9	-4	-7
COc1ccc(OCC(O)CNC(=O)Nc2cc(F)ccc2C)cc1 (stereo not drawn)	-6	/	5	9	2	-6
N#CC1=C(N)N(c2ccc(F)cc2)C2=C(C1c1ccc(O)cc1)S(=O)(=O)CC2 (stereo not drawn)	30	21	42	90*	20	-3
O=S1(=O)C=CC(c2ccccc2)C1 (stereo not drawn)	-40	/	17	8	2	6
CCCCC1=CC2=CC(=O)C(C)(OC(=O)CC)C(=O)C2=CN1CC(C)C (stereo not drawn)	-73	/	19	-5	-4	-1
COc1ccnc(Oc2ccc(Cl)cc2)c1C#N	1	0	29	11	3	-1
Cc1ccccc1CSc1nnc(NC(=O)Cc2cccs2)s1	20	-3	1	66*	10	-3
O=C(N1CCOCC1)N1CCC(c2nc(-c3ccc(S(=O)(=O)N4CCOCC4)cc3)no2)CC1	-13	-1	2	2	2	73*
C=CCNC(=O)COc1ccccc1C#N	-27	-2	-3	7	0	-2
CCN1CCN(C(=S)NCCc2ccccc2)CC1	4	2	0	11	-4	85*
CN(C(=O)c1cc2c(s1)-c1ccccc1S(=O)(=O)C2)c1ccccc1F	-17	/	8	1	3	-2
O=c1oc2c3c4c(cc2s1)CCCN4CCC3	-16	3	1	51*	13	-11
CC1=C(C(=O)OCc2ccccc2)C(/C=C/c2ccccc2)NC(=S)N1 (stereo not drawn)	54*	-5	0	6	-2	-8
NC(=S)n1[nH]c(-c2ccc([N+](=O)[O-])cc2)c(N=Nc2ccc(O)cc2)c1=O	65*	-1	1	73*	-10	42
O=C(CCS(=O)(=O)c1cc(Br)cc2c1N(C(=O)C1CC1)CC2)N1CCN(c2ccccn2)CC1	-21	1	-4	2	2	0
Cc1noc(C)c1COc1ccc(C(=O)NCCc2ccccn2)cc1	-11	0	21	8	0	-14
COCCCn1c(=O)/c(=C\c2ccc(OC(F)F)c(OC)c2)s/c1=C(/C#N)C(=O)NCCOC	-11	/	-2	-12	-3	-5
Cc1cccc(N=C2NC(=O)S/C2=C\c2ccco2)c1	4	0	0	35	5	-3
O=c1c2ccccc2c(C=Nc2ccc(O)cc2)c(O)n1Cc1ccccc1	-23	/	18	24	34*	2
COc1ccc(Nc2nc(C)c3ccccc3n2)cc1	102*	-2	1	17	12	93*
COc1cc(/C=N/NC(=O)CSc2n[nH]c(=O)[nH]c2=O)cc(OC)c1O	-34	8	10	61*	8	11
COc1cc2nc(CN(C)Cc3ccc(OC)c(OC)c3OC)[nH]c(=O)c2cc1OC	-16	3	18	-11	0	-7
COc1ccc(-c2nc(-n3c(C)c(C(C)=O)c(C(C)=O)c3C)sc2C)cc1	98*	-2	1	12	8	-9
